The results in this text go back to PubChem BioAssay (Tox21).

Molecules are shown by their SMILES. Values without a mark were called inactive. Records with an inconclusive call do not appear. Calls of active or inactive are those of the source. Unless noted, the call rests on the fitted dose curve.

Assay [1] can be described thus: Nuclear factor erythroid 2-related factor 2/antioxidant responsive element (Nrf2/ARE) small molecule agonists: qHTS cell viability counter screen in human keratinocytes (AID 1919968; active means well fitted curve in the direction sought with a large enough effect in the repeat runs; an effect the other way counts as inactive or inconclusive; further: nearly all actives have a fitted effect of over 55% in size; further: potency means the concentration at half of the fitted maximal effect). In outline:
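KeratinoSens cells (HaCaT keratinocytes stably carrying an ARE-luciferase reporter) were seeded at 1,500 cells/well and rested 5 h at 37 C/5% CO2. They were then exposed to compounds in DMSO for 23 h. Viability was read by CellTiter-Fluor fluorescence after 1 h.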
A general note: In qHTS, concentration-response curves come from the screen itself.

Assay [2] is described as follows: Nuclear factor erythroid 2-related factor 2/antioxidant responsive element (Nrf2/ARE) small molecule agonists: luciferase reporter gene qHTS assay in human keratinocytes (AID 1919969). Further: nearly all actives have a fitted effect of over 35% in size. Further: potency means the concentration at half of the fitted maximal effect. On the technique in general: In a reporter assay the amount or activity of a reporter protein is the signal.
Assay [3] concerns the target Gonadotropin-releasing hormone receptor (Homo sapiens) (UniProt P30968). The assay can be described thus: Human gonadotropin-releasing hormone receptor (GnRHR) small molecule agonists, calcium flux assay in GnRHR-HEK293 cells (AID 1920063). Further: nearly all actives have a fitted effect of over 35% in size. Put shortly: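 HEK293 cells stably expressing human GnRHR were plated 18 h at 37 °C, loaded with calcium dye 1 h at 37 °C, then given compound in agonist mode; fluorescence (Ex/Em 480/540) read kinetically for 3 min at 1 s intervals.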
Background: Calcium assays in cells follow changes in intracellular calcium, usually with a dye or a luminescent sensor.

In assay [4] the target is KiSS-1 receptor (Homo sapiens) (UniProt Q969F8). The assay can be described thus: Human kisspeptin (KISS1R) small molecule agonists, calcium flux assay in KISS1R-HEK293 cells (AID 1920064; active means well fitted curve in the direction sought with a large enough effect in the repeat runs; an effect the other way counts as inactive or inconclusive). In outline:
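HEK293 cells stably expressing human KISS1R were plated 18 h at 37 °C, loaded with calcium dye for 1 h at 37 °C, then given compound by pin tool. Fluorescence (Ex/Em 480/540) was read kinetically for 3 min.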

A short description of assay [5]: G protein-coupled receptor (GPCR) small molecule agonists, calcium flux assay: HEK293 wild type cell line counter screen (AID 1920065). In outline:
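Cells were plated and cultured 18 h at 37 C/5% CO2, then loaded with calcium dye for 1 h at 37 C. Compounds in DMSO were pin-transferred in agonist mode, and fluorescence (Ex/Em 480/540) was read kinetically for 3 min at 1 s intervals.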

Assay [6] in a line: p53 small molecule agonists, cell-based qHTS assay with human liver microsomes (AID 1963577).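 Further: p53 response element beta-lactamase reporter cells with liver microsomes plus NADPH.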 In outline: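 With metabolic activation: human liver microsomes (0.5 mg/mL final) plus NADPH (0.5 mg/mL final) added alongside compounds to p53RE-bla cells; 16 h 37 C exposure; beta-lactamase read by LiveBLAzer fluorescence.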
Assay [7] in a line: p53 small molecule agonists, cell-based qHTS assay with rat liver microsomes (AID 1963578). Put shortly:
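Metabolic activation by rat liver microsomes and NADPH, each 0.5 mg/mL final, added right after compounds to p53RE-bla reporter cells (4,000/well, plated 5 h earlier). 16 h at 37 C, then LiveBLAzer substrate for 2 h at room temperature in the dark; fluorescence read-out.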

Assay [8] can be described thus: p53 small molecule agonists, cell-based qHTS assay with human liver microsomes: qHTS cell viability counter screen (AID 1963579). Further: nearly all actives have a fitted effect of over 45% in size. Put shortly: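 Metabolic activation used human liver microsomes and NADPH, both 0.5 mg/mL final, over 16 hours at 37 C on p53RE-bla cells (4,000/well). Cytotoxicity measured by CellTiter-Glo luminescence, 30 min at room temperature.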
A short description of assay [9]: p53 small molecule agonists, cell-based qHTS assay with rat liver microsomes: qHTS cell viability counter screen (AID 1963580). Further: nearly all actives have a fitted effect of over 45% in size. Put shortly: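 HCT-116 p53RE-bla, 4,000 cells/well, 5 h pre-incubation; cpd + rat liver microsomes 0.5 mg/mL + NADPH 0.5 mg/mL (final); 16 h, 37 C; CellTiter-Glo, 30 min RT; luminescence.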
A short description of assay [10]: p53 small molecule agonists, cell-based qHTS assay (AID 1963582; active means well fitted activation curve with a large enough effect in the signal ratio in the repeat runs, not every such curve was filed as active; the % refers to the signal ratio). Put shortly: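 p53RE-bla beta-lactamase reporter cells rested 5 h at 37 C/5% CO2, then received compounds in DMSO by pin transfer and were incubated 16 h at 37 C. LiveBLAzer B/G FRET substrate was loaded for 2 h at room temperature before fluorescence reading.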
Assay [11] concerns the target 5-hydroxytryptamine receptor 2A (Homo sapiens) (UniProt P28223). The assay can be described thus: 5-hydroxytryptamine receptor 2A (HTR2A) small molecule antagonists, cell-based qHTS assay (AID 1963586). Further: nearly all actives have a fitted effect of over 45% in size. Put shortly: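 Antagonist-mode intracellular calcium assay: DOI (4 nM) added after 5 min compound pre-incubation at room temperature to dye-loaded HTR2A-CHO cells. Fluorescence followed for 3 min, sampled every second.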

Assay [12] has the same target. The experiment in a line: 5-hydroxytryptamine receptor 2A (HTR2A) small molecule agonists, cell-based qHTS assay (AID 1963587). Further: nearly all actives have a fitted effect of over 30% in size. Put shortly:
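Kinetic calcium-flux fluorescence (2 min, 1 sec intervals) after compound addition in agonist mode. HTR2A-CHO cells were cultured 18 h, then dye-loaded 1 h at 37 C.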

The target in assay [13] is Muscarinic acetylcholine receptor M1 (Homo sapiens) (UniProt P11229). The experiment in a line: Cholinergic receptor muscarinic 1 (CHRM1) small molecule antagonists, cell-based qHTS assay (AID 1963588). Further: nearly all actives have a fitted effect of over 40% in size. In outline: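 CHRM1-CHO calcium-flux assay, antagonist mode. Cells were seeded 18 h, dye-loaded 1 h at 37 C and given compound for 5 min at RT, then acetylcholine was added at 50nM. FDSS fluorescence was read 3 min; 15 concentrations, three runs.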
Chain of Muscarinic acetylcholine receptor M1 (Homo sapiens) (P11229 whole entry, looked up): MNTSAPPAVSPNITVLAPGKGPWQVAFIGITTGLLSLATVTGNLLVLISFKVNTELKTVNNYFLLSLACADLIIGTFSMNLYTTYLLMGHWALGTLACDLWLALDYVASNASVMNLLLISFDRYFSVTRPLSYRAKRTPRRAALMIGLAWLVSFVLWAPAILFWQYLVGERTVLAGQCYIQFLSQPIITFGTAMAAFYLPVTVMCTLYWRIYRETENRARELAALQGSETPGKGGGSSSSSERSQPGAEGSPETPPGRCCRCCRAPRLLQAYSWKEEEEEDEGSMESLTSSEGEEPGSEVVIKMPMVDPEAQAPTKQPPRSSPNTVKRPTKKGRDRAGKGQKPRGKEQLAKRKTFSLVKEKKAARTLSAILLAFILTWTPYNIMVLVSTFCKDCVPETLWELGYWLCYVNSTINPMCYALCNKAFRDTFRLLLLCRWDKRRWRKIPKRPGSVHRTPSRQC

Assay [14] shares this target. The experiment in a line: Cholinergic receptor muscarinic 1 (CHRM1) small molecule agonists, cell-based qHTS assay (AID 1963589). Further: nearly all actives have a fitted effect of over 35% in size. In outline:
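CHO cells stably expressing human CHRM1, seeded 18 h at 37 C/5% CO2, dye-loaded 1 h at 37 C, then given compound in agonist mode; intracellular calcium fluorescence read kinetically at 1 s intervals. Fifteen concentrations, three independent runs.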

A short description of assay [15]: cAMP Responsive Elements (CRE) small molecule agonists, cell-based qHTS assay (AID 1963590). Put shortly:
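CRE-bla HEK 293T cells in DMEM with 10% dialyzed FBS, NEAA, pyruvate and 25 mM HEPES were plated 18 h at 37 C/5% CO2, then exposed to compounds in DMSO for 3 h before LiveBLAzer B/G FRET substrate addition.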

Assay [16] can be described thus: cAMP Responsive Elements (CRE) small molecule antagonists, cell-based qHTS assay (AID 1963591; active means well fitted inhibition curve with a large enough effect in the signal ratio in the repeat runs, not every such curve was filed as active; the % refers to the signal ratio). Put shortly:
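CRE-bla HEK293T cells were plated 18 h at 37 °C/5% CO2, pinned with compound in DMSO, then stimulated with NKH477 at 0.25 uM final for 3 h. LiveBLAzer B/G FRET substrate was added and plates incubated 2 h at room temperature.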

In assay [17] the target is Beta-2 adrenergic receptor (Homo sapiens) (UniProt P07550). The assay can be described thus: Adrenergic beta2 receptor (ADRB2) small molecule antagonists, cell-based qHTS assay (AID 1963592). Further: series mostly up to about 92 µM; nearly all actives have a fitted effect of over 50% in size. In outline: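 Cells (CHO, stable ADRB2 overexpression) incubated 18-20hr at 37C; compounds added from DMSO; agonist mix (1nM isoproterenol, 100uM IBMX, 25uM Ro-20-1724) added; 0.5hr RT; d2-cAMP and anti-cAMP-cryptate added; 1hr RT; 665/615 nm read.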
Chain of Beta-2 adrenergic receptor (Homo sapiens) (P07550 whole entry, looked up): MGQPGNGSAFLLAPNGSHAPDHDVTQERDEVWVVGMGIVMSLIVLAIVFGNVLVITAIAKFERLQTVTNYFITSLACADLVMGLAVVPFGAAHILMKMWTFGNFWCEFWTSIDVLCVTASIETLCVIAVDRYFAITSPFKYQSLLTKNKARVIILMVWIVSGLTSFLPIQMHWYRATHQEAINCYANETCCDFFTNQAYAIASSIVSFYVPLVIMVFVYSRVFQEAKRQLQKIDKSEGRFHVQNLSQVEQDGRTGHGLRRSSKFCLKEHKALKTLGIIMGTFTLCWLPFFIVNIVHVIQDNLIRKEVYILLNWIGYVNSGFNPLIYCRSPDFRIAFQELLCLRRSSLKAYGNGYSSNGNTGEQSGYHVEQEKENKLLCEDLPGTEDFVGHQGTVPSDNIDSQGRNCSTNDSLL

Assay [18] shares this target. The assay can be described thus: Adrenergic beta2 receptor (ADRB2) small molecule agonists, cell-based qHTS assay (AID 1963593).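 Further: CHO cells stably overexpressing human ADRB2.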 In outline: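 CHO cells stably over-expressing ADRB2 were plated overnight at 37C, then dosed with compounds plus a stimulation mix containing 100uM IBMX and 25uM Ro-20-1724 for 0.5hr at room temperature. cAMP was measured by HTRF competition, 1hr.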

For assay [19], the target named is D(2) dopamine receptor (Homo sapiens) (UniProt P14416). The assay can be described thus: Dopamine D2 receptor (DRD2) small molecule agonists, cell-based qHTS assay (AID 1963594). Further: nearly all actives have a fitted effect of over 35% in size. Put shortly:
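cAMP accumulation in DRD2-HEK293 cells measured by HTRF after 1 h detection; compounds added 10 min before NKH477 (200nM […]) forskolin-analogue stimulation, 30 min at room temperature, with Ro20-1724 present at 0.1 mM final.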

For assay [20] the target is unchanged. The experiment in a line: Dopamine D2 receptor (DRD2) small molecule antagonists, cell-based qHTS assay (AID 1963595; active means well fitted inhibition curve with a large enough effect in the signal ratio in the repeat runs, with a control signal flat; the % refers to the signal ratio). In outline:
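HEK293 cells stably expressing DRD2, preincubated with 0.1 mM Ro20-1724 and compounds 10 min, were stimulated with 200 nM NKH477 plus 12 nM quinpirole for 30 min at room temperature; cAMP measured by HTRF (665/620 nm).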

Chain of 5-hydroxytryptamine receptor 2A (Homo sapiens) (P28223 whole entry, looked up): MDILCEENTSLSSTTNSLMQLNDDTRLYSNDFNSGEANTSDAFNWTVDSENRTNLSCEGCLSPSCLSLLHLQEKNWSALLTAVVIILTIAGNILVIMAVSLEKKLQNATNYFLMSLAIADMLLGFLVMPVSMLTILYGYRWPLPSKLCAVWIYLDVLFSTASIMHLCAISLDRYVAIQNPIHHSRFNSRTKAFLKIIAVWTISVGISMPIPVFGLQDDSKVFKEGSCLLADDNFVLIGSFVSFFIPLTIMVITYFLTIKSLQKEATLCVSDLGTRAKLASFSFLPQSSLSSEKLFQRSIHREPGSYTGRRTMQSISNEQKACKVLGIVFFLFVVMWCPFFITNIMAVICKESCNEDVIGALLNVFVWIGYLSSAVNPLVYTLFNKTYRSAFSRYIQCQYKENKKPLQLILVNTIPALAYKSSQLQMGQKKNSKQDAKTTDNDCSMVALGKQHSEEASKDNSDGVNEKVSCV
Chain of Gonadotropin-releasing hormone receptor (Homo sapiens) (P30968 whole entry, looked up): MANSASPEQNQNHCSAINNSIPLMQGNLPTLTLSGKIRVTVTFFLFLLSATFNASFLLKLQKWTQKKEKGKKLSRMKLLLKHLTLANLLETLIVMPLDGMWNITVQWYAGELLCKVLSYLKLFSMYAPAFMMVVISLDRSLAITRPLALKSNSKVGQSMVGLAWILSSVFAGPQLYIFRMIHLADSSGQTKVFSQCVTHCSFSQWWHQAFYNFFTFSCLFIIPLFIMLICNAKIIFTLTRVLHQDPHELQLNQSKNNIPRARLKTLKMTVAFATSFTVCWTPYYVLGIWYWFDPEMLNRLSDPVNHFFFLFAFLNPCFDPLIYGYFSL
Chain of KiSS-1 receptor (Homo sapiens) (Q969F8 whole entry, looked up): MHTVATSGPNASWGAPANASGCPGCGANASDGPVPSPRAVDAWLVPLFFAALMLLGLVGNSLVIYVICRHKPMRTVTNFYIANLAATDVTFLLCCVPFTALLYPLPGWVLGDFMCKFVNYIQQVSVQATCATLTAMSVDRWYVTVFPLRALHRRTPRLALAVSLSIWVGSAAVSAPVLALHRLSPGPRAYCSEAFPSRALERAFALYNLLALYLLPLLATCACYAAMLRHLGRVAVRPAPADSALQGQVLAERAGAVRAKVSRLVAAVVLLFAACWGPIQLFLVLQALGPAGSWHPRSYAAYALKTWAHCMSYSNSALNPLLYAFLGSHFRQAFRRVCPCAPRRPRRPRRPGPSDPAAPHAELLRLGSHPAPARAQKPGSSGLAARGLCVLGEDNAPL
Chain of D(2) dopamine receptor (Homo sapiens) (P14416 whole entry, looked up): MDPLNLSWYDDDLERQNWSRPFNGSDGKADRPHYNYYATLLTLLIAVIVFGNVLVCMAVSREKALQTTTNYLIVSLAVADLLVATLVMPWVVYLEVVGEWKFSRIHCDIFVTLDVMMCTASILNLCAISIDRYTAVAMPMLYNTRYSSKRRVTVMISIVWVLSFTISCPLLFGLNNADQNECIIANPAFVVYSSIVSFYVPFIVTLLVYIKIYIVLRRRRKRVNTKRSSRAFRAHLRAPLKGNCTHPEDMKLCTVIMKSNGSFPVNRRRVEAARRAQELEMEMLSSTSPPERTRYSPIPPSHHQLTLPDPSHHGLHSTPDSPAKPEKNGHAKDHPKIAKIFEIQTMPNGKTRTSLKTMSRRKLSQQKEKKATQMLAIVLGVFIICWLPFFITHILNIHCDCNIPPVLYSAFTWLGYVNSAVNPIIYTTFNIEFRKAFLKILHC

`FC(F)(F)C(F)(F)C(F)(F)C(F)(F)CCI`: the Potency entry in assay [1], in assay [2], in assay [3], in assay [6], in [7] and in assay [8] was “inactive” each time. For the same compound, the Potency entry in [9], in assay [10], in [11], in [12], in assay [13] and in assay [14] was “inactive” throughout. Moreover, the Potency entry in assay [15], in assay [16], in assay [17], in [18] and in assay [19] was “inactive” each time. Besides, the result in assay [4] and in assay [5] was inactive.
Turning to `NC1[C@H]2CN(c3nc4c(cc3F)c(=O)c(C(=O)O)cn4-c3ccc(F)cc3F)C[C@@H]12` (some centres not stated), the Potency result in [1], in assay [2], in [3], in assay [6], in assay [7] and in assay [8] was “inactive” in each case. For the same compound, the Potency result in assay [9], in assay [17], in [19] and in [20] was “inactive” in each case. Also, the outcome in assay [4] and in assay [5] was inactive.
As for `Nc1ccc(S(=O)(=O)Nc2ccccn2)cc1`, the Potency result in assay [1], in assay [2], in assay [3], in assay [6], in [7] and in assay [8] was “inactive” in each case. The Potency result in [9], in [13], in [14], in [16], in [17] and in assay [18] was “inactive” in each case. Also, the Potency result in assay [20] is “inactive”. Further, the result in assay [4] and in [5] was inactive.
With `CCC(C)c1cc([N+](=O)[O-])cc([N+](=O)[O-])c1OC(=O)OC(C)C` (configuration not stated), the Potency in [1] is 38.6 µM (active); in [2], 9.69 µM (active). Also, the Potency entry in [3], in [6], in [7], in assay [8], in [9] and in assay [12] was “inactive” throughout. Moreover, the Potency result in assay [13], in assay [14], in assay [19] and in assay [20] was “inactive” throughout. The outcome in [4] and in assay [5] was inactive.
On to `CN1CCOC(c2ccccc2)c2ccccc2C1` (configuration not stated), for which the Potency entry in assay [1], in assay [2], in assay [3], in [6], in [7] and in assay [8] was “inactive” each time. Further, the Potency result in [9], in assay [10], in assay [11], in [12], in [13] and in assay [14] was “inactive” throughout. In addition, the Potency entry in assay [15], in assay [16], in assay [17], in [18], in assay [19] and in [20] was “inactive” throughout. Besides, the result in assay [4] and in [5] was inactive.
In the case of `O=c1[nH]c(=O)n([C@H]2O[C@H](CO)[C@@H](O)[C@@H]2O)cc1/C=C\Br`, the Potency entry in assay [1], in assay [2], in assay [3], in assay [6], in assay [7] and in assay [8] was “inactive” throughout. Further, the Potency result in assay [9], in assay [12], in assay [13], in assay [14], in assay [16] and in assay [19] was “inactive” throughout. Further, the Potency result in [20] is “inactive”. Besides, the result in assay [4] and in assay [5] was inactive.
On to `CCOC(=O)CC1(C)OCC(C)O1` (configuration not stated), for which the Potency result in assay [1], in [2], in assay [3], in assay [6], in assay [7] and in [8] was “inactive” each time. In addition, the Potency entry in [9], in assay [10], in assay [11], in assay [12], in assay [13] and in [14] was “inactive” throughout. Moreover, the Potency entry in assay [15], in assay [16], in assay [17], in assay [18], in assay [19] and in [20] was “inactive” throughout. For the same compound, the outcome in assay [4] and in [5] was inactive.
Consider `O=C(c1ccccc1)c1ccc2n1CCC2C(=O)O` (configuration not stated), for which the Potency result in assay [1], in assay [2], in assay [3], in assay [6], in assay [7] and in assay [8] was “inactive” in each case. Moreover, the Potency result in assay [9], in assay [17], in assay [19] and in assay [20] was “inactive” throughout. The result in assay [4] and in assay [5] was inactive.
Turning to `CCOC(=O)c1cnc2c(cnn2CC)c1NN=C(C)C`, the Potency result in [1], in [2], in assay [3], in assay [6], in [7] and in assay [8] was “inactive” in each case. The Potency result in assay [9], in [12], in [14], in assay [15], in assay [17] and in assay [19] was “inactive” each time. In addition, in assay [20], the Potency result was “inactive”. Moreover, the outcome in [4] and in [5] was inactive.
